# How the values were obtained:
# Assay in all cases: DAPPL (digital affinity profiling via proximity ligation, sequencing); 10 mM Tris-HCl pH 7.5, 50 mM NaCl, 1 mM DTT, 4% glycerol, room temperature, 30 min; GST-TFs on glutathione beads, 16-mer random dsDNA library, 0.1% formaldehyde crosslink after washing; high values mean tight binding
# FEV = biological target: T1, FEV (Homo sapiens, UniProt Q99581 1-238); conditions: protein: recombinant; tags: N-terminal GST; dsDNA, one strand shown
# T1 sequence: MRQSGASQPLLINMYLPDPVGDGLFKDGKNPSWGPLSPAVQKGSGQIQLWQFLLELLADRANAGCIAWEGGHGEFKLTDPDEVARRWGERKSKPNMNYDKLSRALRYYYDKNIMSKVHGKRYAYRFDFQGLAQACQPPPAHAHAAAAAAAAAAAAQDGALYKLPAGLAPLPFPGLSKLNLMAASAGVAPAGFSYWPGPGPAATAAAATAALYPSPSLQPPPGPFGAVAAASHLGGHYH
# Outline: (§1)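 Binding signal is given per hexamer as its read frequency for a factor divided by its frequency in the tag-only sample. GST-fused human transcription factors were expressed in yeast, captured on glutathione beads, barcoded with DNA and pooled with that sample, then incubated with 200 nmole of a 16-mer random double-stranded DNA library in Tris/NaCl/DTT/glycerol buffer for 30 min at room temperature. The pools were then washed, crosslinked, proximity-ligated, amplified by PCR and sequenced on an Illumina NextSeq500.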
# ETV5 = ETV5 (Homo sapiens, UniProt P41161 1-510); conditions: protein: recombinant; tags: N-terminal GST; dsDNA, one strand shown
# Chain of ETV5 (P41161 whole entry): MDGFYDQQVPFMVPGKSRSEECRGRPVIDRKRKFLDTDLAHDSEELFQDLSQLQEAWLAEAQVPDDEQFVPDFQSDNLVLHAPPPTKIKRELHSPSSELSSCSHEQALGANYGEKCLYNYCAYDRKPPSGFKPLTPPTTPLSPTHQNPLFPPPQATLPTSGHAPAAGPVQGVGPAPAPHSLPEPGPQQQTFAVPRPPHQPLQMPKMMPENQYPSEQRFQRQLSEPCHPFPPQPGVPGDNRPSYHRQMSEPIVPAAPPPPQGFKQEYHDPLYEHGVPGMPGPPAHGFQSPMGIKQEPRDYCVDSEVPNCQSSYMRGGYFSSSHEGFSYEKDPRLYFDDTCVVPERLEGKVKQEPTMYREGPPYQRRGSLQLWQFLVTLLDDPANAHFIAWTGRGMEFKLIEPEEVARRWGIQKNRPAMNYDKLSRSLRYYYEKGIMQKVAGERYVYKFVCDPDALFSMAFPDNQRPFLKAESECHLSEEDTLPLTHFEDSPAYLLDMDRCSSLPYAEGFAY
# Outline: as §1
# HSF1 = HSF1 (Homo sapiens, UniProt Q00613 1-529); conditions: protein: recombinant; tags: N-terminal GST; chain copies: 3; dsDNA, one strand shown
# Chain of HSF1 (Q00613 whole entry): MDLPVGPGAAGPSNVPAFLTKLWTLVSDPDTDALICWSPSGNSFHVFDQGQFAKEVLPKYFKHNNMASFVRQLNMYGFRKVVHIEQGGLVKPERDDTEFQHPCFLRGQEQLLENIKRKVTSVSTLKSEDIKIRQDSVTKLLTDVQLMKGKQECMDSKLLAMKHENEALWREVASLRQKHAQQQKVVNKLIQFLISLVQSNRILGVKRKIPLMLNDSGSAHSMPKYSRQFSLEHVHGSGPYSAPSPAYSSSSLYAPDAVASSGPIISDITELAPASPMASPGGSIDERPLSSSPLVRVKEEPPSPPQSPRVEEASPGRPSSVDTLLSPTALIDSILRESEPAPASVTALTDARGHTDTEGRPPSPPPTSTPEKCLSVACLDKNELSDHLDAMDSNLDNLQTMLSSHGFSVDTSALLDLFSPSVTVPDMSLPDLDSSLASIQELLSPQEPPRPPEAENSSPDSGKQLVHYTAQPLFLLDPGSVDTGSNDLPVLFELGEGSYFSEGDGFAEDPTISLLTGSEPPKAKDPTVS
# Outline: as §1
# SPIC = biological target: T2, SPIC (Homo sapiens, UniProt Q8N5J4 1-248); conditions: protein: recombinant; tags: N-terminal GST; dsDNA, one strand shown
# T2 sequence: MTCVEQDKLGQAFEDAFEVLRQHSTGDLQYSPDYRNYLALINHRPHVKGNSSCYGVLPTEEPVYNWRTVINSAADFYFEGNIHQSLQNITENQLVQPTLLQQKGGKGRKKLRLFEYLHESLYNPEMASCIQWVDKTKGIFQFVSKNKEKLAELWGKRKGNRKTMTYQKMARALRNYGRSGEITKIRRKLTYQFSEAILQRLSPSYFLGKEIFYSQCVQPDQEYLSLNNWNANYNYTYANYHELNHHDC
# Outline: as §1
# ELF4 = ELF4 (Homo sapiens, UniProt Q99607 1-663); conditions: protein: recombinant; tags: N-terminal GST; dsDNA, one strand shown
# Chain of ELF4 (Q99607 whole entry): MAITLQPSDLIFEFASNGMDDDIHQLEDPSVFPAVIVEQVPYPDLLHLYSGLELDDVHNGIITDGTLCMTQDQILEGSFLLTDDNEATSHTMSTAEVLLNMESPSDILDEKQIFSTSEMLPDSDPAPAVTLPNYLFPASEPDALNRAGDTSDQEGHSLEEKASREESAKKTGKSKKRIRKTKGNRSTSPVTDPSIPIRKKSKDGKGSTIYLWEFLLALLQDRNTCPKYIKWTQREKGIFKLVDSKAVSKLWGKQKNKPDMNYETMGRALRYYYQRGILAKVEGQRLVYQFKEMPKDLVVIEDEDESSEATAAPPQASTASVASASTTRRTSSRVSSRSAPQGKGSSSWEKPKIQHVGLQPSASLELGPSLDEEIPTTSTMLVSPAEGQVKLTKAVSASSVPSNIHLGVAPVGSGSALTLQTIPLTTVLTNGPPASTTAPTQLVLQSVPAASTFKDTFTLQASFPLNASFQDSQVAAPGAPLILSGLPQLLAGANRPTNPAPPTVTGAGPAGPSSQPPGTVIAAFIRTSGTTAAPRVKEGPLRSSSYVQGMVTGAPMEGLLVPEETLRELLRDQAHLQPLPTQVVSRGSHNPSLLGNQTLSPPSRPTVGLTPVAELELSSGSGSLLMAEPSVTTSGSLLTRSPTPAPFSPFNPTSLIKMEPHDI
# Outline: as §1
# ELK4 = biological target: T3, ELK4 (Homo sapiens, UniProt P28324-2 1-405); conditions: protein: recombinant; tags: N-terminal GST; dsDNA, one strand shown
# T3 sequence: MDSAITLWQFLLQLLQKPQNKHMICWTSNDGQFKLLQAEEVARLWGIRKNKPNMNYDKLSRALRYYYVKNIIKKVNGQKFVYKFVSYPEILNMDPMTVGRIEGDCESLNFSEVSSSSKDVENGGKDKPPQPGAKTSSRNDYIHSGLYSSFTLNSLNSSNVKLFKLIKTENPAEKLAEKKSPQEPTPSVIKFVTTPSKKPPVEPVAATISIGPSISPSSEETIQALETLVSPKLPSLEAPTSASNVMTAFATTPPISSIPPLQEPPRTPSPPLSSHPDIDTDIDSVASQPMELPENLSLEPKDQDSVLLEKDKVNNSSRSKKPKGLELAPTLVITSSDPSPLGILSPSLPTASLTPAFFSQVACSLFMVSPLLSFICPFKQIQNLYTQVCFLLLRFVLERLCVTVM
# Outline: as §1
# ETV2 = biological target: T4, ETV2 (Homo sapiens, UniProt O00321 1-342); conditions: protein: recombinant; tags: N-terminal GST; dsDNA, one strand shown
# T4 sequence: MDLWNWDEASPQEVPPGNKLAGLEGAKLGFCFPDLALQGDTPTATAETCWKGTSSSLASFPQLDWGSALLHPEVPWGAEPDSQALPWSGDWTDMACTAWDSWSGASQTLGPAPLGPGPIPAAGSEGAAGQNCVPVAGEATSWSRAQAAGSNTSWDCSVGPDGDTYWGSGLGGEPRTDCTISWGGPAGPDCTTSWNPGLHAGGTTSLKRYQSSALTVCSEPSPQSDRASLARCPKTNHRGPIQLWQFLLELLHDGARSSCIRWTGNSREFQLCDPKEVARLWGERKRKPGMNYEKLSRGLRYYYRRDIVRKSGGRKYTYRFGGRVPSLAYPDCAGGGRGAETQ
# Outline: as §1
# ELF3 = biological target: T5, ELF3 (Homo sapiens, UniProt P78545 1-371); conditions: protein: recombinant; tags: N-terminal GST; dsDNA, one strand shown
# T5 sequence: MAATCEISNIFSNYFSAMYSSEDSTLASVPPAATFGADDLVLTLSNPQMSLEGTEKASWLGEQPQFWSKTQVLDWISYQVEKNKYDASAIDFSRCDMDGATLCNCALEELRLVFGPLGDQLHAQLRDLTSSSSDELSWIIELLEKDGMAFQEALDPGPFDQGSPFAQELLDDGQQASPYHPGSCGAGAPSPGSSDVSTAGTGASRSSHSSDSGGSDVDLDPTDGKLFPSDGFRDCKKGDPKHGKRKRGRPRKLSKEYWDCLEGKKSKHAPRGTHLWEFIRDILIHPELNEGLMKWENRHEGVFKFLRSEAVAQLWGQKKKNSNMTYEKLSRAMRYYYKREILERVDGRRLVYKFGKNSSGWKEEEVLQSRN
# Outline: as §1
# CRX = CRX (Homo sapiens, UniProt O43186 1-299); conditions: protein: recombinant; tags: N-terminal GST; dsDNA, one strand shown
# Chain of CRX (O43186 whole entry): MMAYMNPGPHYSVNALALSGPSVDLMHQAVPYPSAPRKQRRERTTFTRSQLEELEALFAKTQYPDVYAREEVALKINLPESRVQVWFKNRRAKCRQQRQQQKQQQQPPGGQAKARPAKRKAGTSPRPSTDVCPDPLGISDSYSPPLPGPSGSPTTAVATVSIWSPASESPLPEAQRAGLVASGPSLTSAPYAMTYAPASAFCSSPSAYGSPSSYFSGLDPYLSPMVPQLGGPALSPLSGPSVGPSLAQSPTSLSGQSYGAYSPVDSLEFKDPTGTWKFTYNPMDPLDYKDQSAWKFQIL
# Outline: as §1
# ETV1 = ETV1 (Homo sapiens, UniProt P50549 1-477); conditions: protein: recombinant; tags: N-terminal GST; dsDNA, one strand shown
# Chain of ETV1 (P50549 whole entry): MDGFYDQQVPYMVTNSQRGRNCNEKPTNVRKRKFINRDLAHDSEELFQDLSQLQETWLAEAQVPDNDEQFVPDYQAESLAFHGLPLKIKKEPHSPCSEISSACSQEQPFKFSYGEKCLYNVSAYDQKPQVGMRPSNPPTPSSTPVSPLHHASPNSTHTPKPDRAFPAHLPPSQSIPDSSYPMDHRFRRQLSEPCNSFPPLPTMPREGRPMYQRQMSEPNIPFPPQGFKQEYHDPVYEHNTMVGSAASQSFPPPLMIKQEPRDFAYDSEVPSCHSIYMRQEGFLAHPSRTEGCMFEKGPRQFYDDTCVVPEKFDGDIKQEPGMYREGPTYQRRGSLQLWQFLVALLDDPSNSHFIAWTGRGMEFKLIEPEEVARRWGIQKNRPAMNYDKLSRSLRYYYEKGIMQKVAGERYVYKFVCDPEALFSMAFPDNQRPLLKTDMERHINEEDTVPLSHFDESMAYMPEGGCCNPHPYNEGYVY
# Outline: as §1
# ERF = biological target: T6, ERF (Homo sapiens, UniProt P50548 1-548); conditions: protein: recombinant; tags: N-terminal GST; dsDNA, one strand shown
# T6 sequence: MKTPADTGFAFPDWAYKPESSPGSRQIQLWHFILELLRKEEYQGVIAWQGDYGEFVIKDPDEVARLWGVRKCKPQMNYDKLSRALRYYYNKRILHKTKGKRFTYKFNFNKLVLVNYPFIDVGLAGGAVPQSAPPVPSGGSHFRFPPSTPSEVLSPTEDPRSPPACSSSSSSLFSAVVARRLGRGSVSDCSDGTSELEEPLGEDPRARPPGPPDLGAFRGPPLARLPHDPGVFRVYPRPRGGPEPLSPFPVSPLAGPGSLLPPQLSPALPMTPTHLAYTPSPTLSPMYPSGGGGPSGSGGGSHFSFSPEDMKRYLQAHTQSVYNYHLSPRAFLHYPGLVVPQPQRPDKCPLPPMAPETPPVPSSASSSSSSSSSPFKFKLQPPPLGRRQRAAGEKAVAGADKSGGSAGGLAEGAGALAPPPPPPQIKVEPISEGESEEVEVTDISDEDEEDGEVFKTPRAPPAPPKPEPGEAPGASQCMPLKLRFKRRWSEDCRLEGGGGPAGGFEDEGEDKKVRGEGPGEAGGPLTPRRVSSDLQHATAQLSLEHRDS
# Outline: as §1
# ETV3L = biological target: T7, ETV3L (Homo sapiens, UniProt Q6ZN32 1-361); conditions: protein: recombinant; tags: N-terminal GST; dsDNA, one strand shown
# T7 sequence: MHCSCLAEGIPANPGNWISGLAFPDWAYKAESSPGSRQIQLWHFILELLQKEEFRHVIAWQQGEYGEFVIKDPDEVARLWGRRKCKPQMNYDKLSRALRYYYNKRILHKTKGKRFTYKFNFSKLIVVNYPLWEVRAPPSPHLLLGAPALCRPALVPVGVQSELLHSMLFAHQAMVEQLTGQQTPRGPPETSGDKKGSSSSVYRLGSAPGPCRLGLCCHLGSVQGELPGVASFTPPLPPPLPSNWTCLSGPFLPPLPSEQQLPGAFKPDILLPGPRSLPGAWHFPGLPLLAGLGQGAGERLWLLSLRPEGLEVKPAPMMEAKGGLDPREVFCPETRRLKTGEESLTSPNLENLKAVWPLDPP
# Outline: as §1
# ETS2 = biological target: T8, ETS2 (Homo sapiens, UniProt P15036 1-469); conditions: protein: recombinant; tags: N-terminal GST; dsDNA, one strand shown
# T8 sequence: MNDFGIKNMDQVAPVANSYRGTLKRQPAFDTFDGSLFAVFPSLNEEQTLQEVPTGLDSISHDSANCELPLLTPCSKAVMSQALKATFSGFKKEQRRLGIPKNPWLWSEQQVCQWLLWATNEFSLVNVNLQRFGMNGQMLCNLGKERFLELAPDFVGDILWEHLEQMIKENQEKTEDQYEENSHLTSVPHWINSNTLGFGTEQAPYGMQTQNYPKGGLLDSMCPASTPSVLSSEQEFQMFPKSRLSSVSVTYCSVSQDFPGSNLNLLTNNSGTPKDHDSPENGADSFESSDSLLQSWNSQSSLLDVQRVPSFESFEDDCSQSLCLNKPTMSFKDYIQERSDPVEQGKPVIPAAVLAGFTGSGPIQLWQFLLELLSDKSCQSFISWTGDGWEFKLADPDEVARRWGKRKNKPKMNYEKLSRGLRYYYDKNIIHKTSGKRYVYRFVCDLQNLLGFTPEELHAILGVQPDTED
# Outline: as §1
# SPDEF = biological target: T9, SPDEF (Homo sapiens, UniProt O95238 1-335); conditions: protein: recombinant; tags: N-terminal GST; dsDNA, one strand shown
# T9 sequence: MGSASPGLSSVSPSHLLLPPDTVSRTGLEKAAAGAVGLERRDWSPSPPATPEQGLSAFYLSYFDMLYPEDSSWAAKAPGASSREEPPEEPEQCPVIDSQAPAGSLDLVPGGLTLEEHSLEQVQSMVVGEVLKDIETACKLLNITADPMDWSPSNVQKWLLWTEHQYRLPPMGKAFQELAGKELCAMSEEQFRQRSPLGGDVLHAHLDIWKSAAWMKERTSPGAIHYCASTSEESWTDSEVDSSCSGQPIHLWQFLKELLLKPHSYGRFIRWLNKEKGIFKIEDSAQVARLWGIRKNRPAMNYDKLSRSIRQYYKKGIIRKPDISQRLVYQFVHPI
# Outline: as §1
# ETV7 = biological target: T10, ETV7 (Homo sapiens, UniProt Q9Y603 1-341); conditions: protein: recombinant; tags: N-terminal GST; dsDNA, one strand shown
# T10 sequence: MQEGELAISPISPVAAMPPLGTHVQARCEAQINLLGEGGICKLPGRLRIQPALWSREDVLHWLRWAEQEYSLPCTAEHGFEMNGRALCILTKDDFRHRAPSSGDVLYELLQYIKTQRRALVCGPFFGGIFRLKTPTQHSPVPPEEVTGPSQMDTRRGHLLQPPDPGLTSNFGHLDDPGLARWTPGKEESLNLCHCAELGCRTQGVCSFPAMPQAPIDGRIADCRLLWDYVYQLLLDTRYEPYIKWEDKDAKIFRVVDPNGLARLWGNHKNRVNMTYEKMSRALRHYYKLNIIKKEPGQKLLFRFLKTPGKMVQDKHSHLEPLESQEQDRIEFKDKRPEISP
# Outline: as §1
# ELF5 = biological target: T11, ELF5 (Homo sapiens, UniProt Q9UKW6-2 1-255); conditions: protein: recombinant; tags: N-terminal GST; dsDNA, one strand shown
# T11 sequence: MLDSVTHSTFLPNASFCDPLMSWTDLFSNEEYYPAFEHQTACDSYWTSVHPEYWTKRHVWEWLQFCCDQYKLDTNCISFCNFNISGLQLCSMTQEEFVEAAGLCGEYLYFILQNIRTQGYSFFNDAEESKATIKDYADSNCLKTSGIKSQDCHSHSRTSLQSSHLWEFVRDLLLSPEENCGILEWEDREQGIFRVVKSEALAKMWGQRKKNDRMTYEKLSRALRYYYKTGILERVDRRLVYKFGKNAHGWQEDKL
# Outline: as §1
# ETV3 = biological target: T12, ETV3 (Homo sapiens, UniProt P41162-2 1-143); conditions: protein: recombinant; tags: N-terminal GST; dsDNA, one strand shown
# T12 sequence: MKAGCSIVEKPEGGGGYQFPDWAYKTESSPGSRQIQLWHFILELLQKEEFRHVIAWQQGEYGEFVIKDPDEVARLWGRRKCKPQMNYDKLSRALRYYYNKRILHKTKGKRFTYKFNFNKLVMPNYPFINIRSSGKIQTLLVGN
# Outline: as §1
# ETV6 = ETV6 (Homo sapiens, UniProt P41212 1-452); conditions: protein: recombinant; tags: N-terminal GST; dsDNA, one strand shown
# Chain of ETV6 (P41212 whole entry): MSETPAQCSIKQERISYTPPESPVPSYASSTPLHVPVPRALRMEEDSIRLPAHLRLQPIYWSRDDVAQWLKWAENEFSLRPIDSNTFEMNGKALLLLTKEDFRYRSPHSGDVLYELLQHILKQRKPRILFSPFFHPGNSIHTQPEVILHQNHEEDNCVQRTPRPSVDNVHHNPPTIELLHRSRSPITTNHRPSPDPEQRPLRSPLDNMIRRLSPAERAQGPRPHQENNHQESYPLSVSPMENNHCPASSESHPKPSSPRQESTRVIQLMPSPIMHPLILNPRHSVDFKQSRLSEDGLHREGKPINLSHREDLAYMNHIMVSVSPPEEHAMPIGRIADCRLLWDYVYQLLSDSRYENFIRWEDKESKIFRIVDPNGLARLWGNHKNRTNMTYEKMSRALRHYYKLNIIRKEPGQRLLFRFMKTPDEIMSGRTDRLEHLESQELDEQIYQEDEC
# Outline: as §1
sequence,measurement,setting,value
CGACAA,binding signal,FEV,"1.3 fold enrichment (6-mer frequency, TF over GST control)"
same,binding signal,ETV5,"1.24 fold enrichment (6-mer frequency, TF over GST control)"
same,binding signal,HSF1,"1.12 fold enrichment (6-mer frequency, TF over GST control)"
same,binding signal,SPIC,"1.15 fold enrichment (6-mer frequency, TF over GST control)"
same,binding signal,ELF4,"1.18 fold enrichment (6-mer frequency, TF over GST control)"
same,binding signal,ELK4,"1.13 fold enrichment (6-mer frequency, TF over GST control)"
same,binding signal,ETV2,"1.08 fold enrichment (6-mer frequency, TF over GST control)"
same,binding signal,ELF3,"1.17 fold enrichment (6-mer frequency, TF over GST control)"
same,binding signal,CRX,"1.03 fold enrichment (6-mer frequency, TF over GST control)"
same,binding signal,ETV1,"1.18 fold enrichment (6-mer frequency, TF over GST control)"
same,binding signal,ERF,"1.18 fold enrichment (6-mer frequency, TF over GST control)"
same,binding signal,ETV3L,"1.24 fold enrichment (6-mer frequency, TF over GST control)"
same,binding signal,ETS2,"1.16 fold enrichment (6-mer frequency, TF over GST control)"
same,binding signal,SPDEF,"1.27 fold enrichment (6-mer frequency, TF over GST control)"
same,binding signal,ETV7,"1.12 fold enrichment (6-mer frequency, TF over GST control)"
same,binding signal,ELF5,"1.14 fold enrichment (6-mer frequency, TF over GST control)"
same,binding signal,ETV3,"1.15 fold enrichment (6-mer frequency, TF over GST control)"
same,binding signal,ETV6,"1.31 fold enrichment (6-mer frequency, TF over GST control)"

# Reference: paper PMC7862700, “An all-to-all approach to the identification of sequence-specific readers for epigenetic DNA modifications on cytosine”
